# Reference: PMC11062922 (Nature Chemical Biology, 2023)
# Like-named read-outs stand apart in the source and are kept apart here.
# Legend:
# Design in all cases: species or system human, MV4-11 + K-562 + COLO205 + SK-N-BE2 + OVCAR-8
# PRKAA1 = conditions: read-out: apparent Kd, n = 1
# STK4 = conditions: read-out: apparent Kd, compound concentrations: 100 nM and 1000 nM (sheet 'Samples'), n = 1
# CSNK1E = conditions: read-out: apparent Kd; compound concentrations:100 nM and 1000 nM (sheet 'Samples'); n = 1
# CDK6 = conditions: read-out: apparent Kd, n = 1
# SLK = conditions: read-out: apparent Kd, n = 1
# TAOK2 = conditions: read-out: apparent Kd; compound concentrations: 100 nM and 1000 nM (sheet 'Samples'), CATDS: 3.64108611477112E-2; n = 1
# BRAF = conditions: read-out: apparent Kd, n = 1
# MAP3K11 = conditions: read-out: apparent Kd, n = 1
# PRKAA2 = conditions: read-out: apparent Kd, n = 1
# CSNK1G1 = conditions: read-out: apparent Kd; compound concentrations:100 nM and 1000 nM (sheet 'Samples'); n = 1
# PIK3C2A = conditions: read-out: apparent Kd; compound concentrations:100 nM and 1000 nM (sheet 'Samples'); n = 1
# STK26 = conditions: read-out: apparent Kd, n = 1
# STRADA = conditions: read-out: apparent Kd, n = 1
# MARK4 = conditions: read-out: apparent Kd; compound concentrations:100 nM and 1000 nM (sheet 'Samples'); n = 1
# COX5A = conditions: read-out: apparent Kd, n = 1
# ILK = conditions: read-out: apparent Kd, n = 1
# NNT = conditions: read-out: apparent Kd, n = 1
# PRKAG2 = conditions: read-out: apparent Kd, n = 1
# DCTPP1 = conditions: read-out: apparent Kd; compound concentrations:100 nM and 1000 nM (sheet 'Samples'); n = 1
# [1] = compound concentrations:100 nM and 1000 nM (sheet 'Samples')
smiles,measurement,setting,value
COc1cc2ncn(-c3cc(OCCCc4ccccc4)c(C(N)=O)s3)c2cc1OC [GSK205189A],potency estimated from few doses,PRKAA1; [1],1020 nM
Nc1ncc(-c2cn[nH]c2)c2scc(-c3ccc4c(c3)CCN4C(=O)Cc3ccccc3)c12 [GSK2593067A],potency estimated from few doses,STK4; CATDS: 7.8104026917421798E-2,768 nM
CN(C)Cc1ccc(-c2ccc3c(Nc4ccc(Oc5ccccn5)cc4)ccnc3c2)o1 [GW567148X],potency estimated from few doses,"PRKAA1; compound concentrations: 100 nM and 1000 nM (sheet 'Samples'), CATDS: 1.81087827293436E-2",1380 nM
Fc1ccc(-c2c(-c3ccncc3)[nH]c3nccnc23)cc1 [RO1155697-000],potency estimated from few doses,CSNK1E,52.8 nM
N#Cc1cccc(Nc2nccc(-c3cnn4ncccc34)n2)c1 [GW778894X],potency estimated from few doses,CDK6; [1],1970 nM
same,potency estimated from few doses,CSNK1E,314 nM
CNC(=O)c1ccccc1Nc1nc(Nc2cccc(CS(C)(=O)=O)c2)ncc1C.O=CO [GSK1520489A],potency estimated from few doses,"SLK; compound concentrations: 100 nM and 1000 nM (sheet 'Samples'), CATDS: 2.2249249802163501E-2",107 nM
CN1CCc2ccc(Nc3nccc(-c4c(-c5cccc(NC(=O)c6c(F)cccc6F)c5)nc5ccccn45)n3)cc2C1.Cl [GSK1010829B],potency estimated from few doses,STK4; CATDS: 3.6315985659661598E-2,1170 nM
same,potency estimated from few doses,TAOK2,1170 nM
CC(C)c1nc(-c2cccc(NS(=O)(=O)c3c(F)cccc3F)c2F)c(-c2ccnc(Nc3ccc(N4CCOCC4)nc3)n2)s1 [GSK2008607A],potency estimated from few doses,"BRAF; compound concentrations: 100 nM and 1000 nM (sheet 'Samples'), CATDS: 1.89965490605935E-2",1670 nM
same,potency estimated from few doses,"MAP3K11; compound concentrations: 100 nM and 1000 nM (sheet 'Samples'), CATDS: 3.6955578451965801E-2",316 nM
same,potency estimated from few doses,"PRKAA2; compound concentrations: 100 nM and 1000 nM (sheet 'Samples'), CATDS: 2.0597012246937899E-2",1250 nM
Nc1nc(N)c2nc(-c3ccccc3)[nH]c2n1 [SKF-12778],potency estimated from few doses,CSNK1G1,924 nM
same,potency estimated from few doses,PIK3C2A,2130 nM
CC(C)c1nc(-c2ccc(F)c(NS(=O)(=O)c3c(F)cccc3F)c2)c(-c2ccnc(Nc3ccc(N4CCOCC4)nc3)n2)s1 [GSK1804250A],potency estimated from few doses,BRAF; [1],939 nM
COc1ccc(C2=C(c3cn(C)c4ccccc34)C(=O)NC2=O)cc1OC [RO3206363-000],potency estimated from few doses,"STK26; compound concentrations: 100 nM and 1000 nM (sheet 'Samples'), CATDS: 3.3943818014748203E-2",1450 nM
same,potency estimated from few doses,STK4; CATDS: 7.8788816860825395E-2,166 nM
same,potency estimated from few doses,"STRADA; compound concentrations: 100 nM and 1000 nM (sheet 'Samples'), CATDS: 3.11031335260477E-2",2050 nM
Cn1cc(C2=C(c3cn(CCCCCO)c4ccccc34)C(=O)NC2=O)c2ccccc21 [RO0318053-000],potency estimated from few doses,"PRKAA2; compound concentrations: 100 nM and 1000 nM (sheet 'Samples'), CATDS: 8.4372577909481605E-2",1450 nM
Nc1c(C(=O)c2ccccc2)cnn1-c1ccc(F)cc1 [RO1151246-000],potency estimated from few doses,CDK6; [1],2120 nM
same,potency estimated from few doses,MAP3K11; [1],1920 nM
same,potency estimated from few doses,MARK4,1290 nM
same,potency estimated from few doses,PIK3C2A,1660 nM
same,potency estimated from few doses,PRKAA2; [1],1780 nM
same,potency estimated from few doses,STK26; [1],1890 nM
same,potency estimated from few doses,STRADA; [1],1830 nM
Cc1[nH]nc2c1N=C(c1ccccc1Cl)c1cc([N+](=O)[O-])ccc1N2 [RO0274406-000],potency estimated from few doses,"COX5A; compound concentrations: 100 nM and 1000 nM (sheet 'Samples'), CATDS: 8.1877347137814999E-2",832 nM
Cc1ccc(-n2nc(C(C)(C)C)cc2NC(=O)Nc2ccc(OCCN3CCOCC3)cc2)cc1 [BIRB0876BS],potency estimated from few doses,COX5A; [1],963 nM
same,potency estimated from few doses,ILK; [1],1870 nM
COc1cc2ncn(-c3cc(OCc4sccc4Cl)c(C(N)=O)s3)c2cc1OC [GSK448459A],potency estimated from few doses,SLK; [1],434 nM
Cc1ccc(NC(=O)c2ccc(Cl)cc2)cc1-c1ccc(C(=O)Nc2ccncc2)cc1 [GSK1398467A],potency estimated from few doses,"NNT; compound concentrations: 100 nM and 1000 nM (sheet 'Samples'), CATDS: 0.228122835279086",956 nM
COc1ccc(COc2ccc(Cc3cnc(N)nc3N)cc2OC)cc1 [GW632580X],potency estimated from few doses,NNT; [1],1910 nM
Fc1cccc(COc2ccc(Nc3ncncc3C#Cc3ccccc3)cc2Cl)c1 [GW651576X],potency estimated from few doses,"ILK; compound concentrations: 100 nM and 1000 nM (sheet 'Samples'), CATDS: 6.7664406837509503E-2",1010 nM
same,potency estimated from few doses,"NNT; compound concentrations: 100 nM and 1000 nM (sheet 'Samples'), CATDS: 5.0215020986353498E-2",1770 nM
same,potency estimated from few doses,"PRKAG2; compound concentrations: 100 nM and 1000 nM (sheet 'Samples'), CATDS: 5.1701945188740897E-2",1670 nM
same,potency estimated from few doses,"STK26; compound concentrations: 100 nM and 1000 nM (sheet 'Samples'), CATDS: 5.7539827795964102E-2",1350 nM
COc1cc(F)c(F)c(F)c1C(=O)c1cnc(NC2CCN(S(C)(=O)=O)CC2)nc1N [RO4600703-000],potency estimated from few doses,SLK; [1],471 nM
CCCN1CCC(Oc2cc(Nc3nc(Nc4cccc(F)c4C(N)=O)c4cc[nH]c4n3)c(OC)cc2Cl)CC1 [GSK1713088A],potency estimated from few doses,"CDK6; compound concentrations: 100 nM and 1000 nM (sheet 'Samples'), CATDS: 0.18030383020801999",2000 nM
COc1cc2ncn(-c3cc(O[C@H](C)c4ccccc4Cl)c(C(N)=O)s3)c2cc1OC [GSK237701A],potency estimated from few doses,PRKAG2; [1],1520 nM
same,potency estimated from few doses,SLK; [1],782 nM
Clc1ccc(-c2nn3ncccc3c2-c2ccnc(Nc3ccccc3)n2)cc1 [GW829055X],potency estimated from few doses,"ILK; compound concentrations: 100 nM and 1000 nM (sheet 'Samples'), CATDS: 5.2015680047351402E-2",690 nM
same,potency estimated from few doses,"NNT; compound concentrations: 100 nM and 1000 nM (sheet 'Samples'), CATDS: 0.15486403103885801",130 nM
same,potency estimated from few doses,"PRKAG2; compound concentrations: 100 nM and 1000 nM (sheet 'Samples'), CATDS: 5.2406473036639797E-2",681 nM
Fc1ccc(-c2ncn(C3CCNCC3)c2-c2ccnc(Oc3ccc4c(c3)OCO4)n2)cc1 [SB-250715],potency estimated from few doses,CSNK1E,811 nM
NC(=O)c1cccnc1COc1cc(-c2ccc(N3CCOCC3)nc2)cc2ncccc12 [BI01125081],potency estimated from few doses,DCTPP1,1970 nM
same,potency estimated from few doses,MAP3K11; [1],1890 nM
Nc1nc(-c2ccccn2)c(-c2ccnc3ccccc23)s1 [GW548057X],potency estimated from few doses,CSNK1E,2100 nM
